Where a name gives a salt, the structure may show the parent alone. ± gives the standard deviation of the averaged measurements. Over roughly 1,900 compounds, “normalised cell viability (NPI; 0 = phenylarsine oxide control, 1 = DMSO control)” has its median near 1; the lowest 2% begin near 0.039. Many of the other results were omitted from the sample, so the lowest values are more common in it than they were.
Test system: NCI-H1944
Test: normalised cell viability (NPI; 0 = phenylarsine oxide control, 1 = DMSO control) (fraction of DMSO control); NCI-H1944 is a non-small cell lung cancer line; higher = more viable cells (less compound toxicity)
Settings: 6 days
[1] = glucocorticoid arm: hydrocortisone 2.75 uM co-treatment, compound 1 µM
[2] = glucocorticoid arm: hydrocortisone 2.75 uM co-treatment, compound 5 µM
[3] = glucocorticoid arm: hydrocortisone 2.75 uM pre-treated 2 days and continued, compound 1 µM
[4] = glucocorticoid arm: hydrocortisone 2.75 uM pre-treated 2 days and continued, compound 5 µM
[5] = glucocorticoid arm: vehicle, compound 1 µM
[6] = glucocorticoid arm: vehicle, compound 5 µM
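Note: CTB read-out in 384-well plates, triplicate wells, NPI normalised per plate against 1 µM phenylarsine oxide (0) and 0.1% DMSO (1) controls.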

SMILES | normalised cell viability [1] | normalised cell viability [2] | normalised cell viability [3] | normalised cell viability [4] | normalised cell viability [5] | normalised cell viability [6]
COc1cc(OC)c(/C=C/S(=O)(=O)Cc2ccc(OC)c(NCC(=O)O)c2)c(OC)c1 | 0.307 ± 0.021 | 0.261 ± 0.026 | 0.572 ± 0.03 | 0.572 ± 0.051 | 0.0447 ± 0.0079 | 0.0341 ± 0.0062
Cc1c(F)ccc(C(=O)Nc2cc([N+](=O)[O-])ccc2N2CCN(C)CC2)c1Cl | 1.03 ± 0.011 | 0.987 ± 0.02 | 1.027 ± 0.0058 | 1 ± 0.013 | 0.9957 ± 0.0075 | 0.9963 ± 0.0047
O=C(O)[C@H]1NCCC[C@H]1C(=O)O (relative stereo) [cis-Piperidine-2,3-dicarboxylic acid] | 1 ± 0.016 | 1 ± 0.022 | 1 ± 0.018 | 0.973 ± 0.0087 | 0.987 ± 0.0092 | 0.9887 ± 0.005
CSC(=N)NCCC[C@H](N)C(=O)O [S-Methyl-L-thiocitrulline acetate] | 1.003 ± 0.0058 | 0.984 ± 0.028 | 1.01 ± 0.01 | 0.989 ± 0.018 | 0.9847 ± 0.0051 | 0.994 ± 0.014
Nc1ncn([C@@H]2O[C@H](CO)[C@@H](O)[C@H]2O)c(=O)n1 [5-azacytidine] | 1.006 ± 0.0063 | 1.03 | 1.01 ± 0.018 | 1.08 ± 0.014 | 0.972 ± 0.015 | 0.8937 ± 0.006
Nc1ncn([C@@H]2O[C@H](CO)[C@@H](O)[C@H]2O)c(=O)n1 [Azacitidine] | 1.03 | 1.11 ± 0.025 | 1 ± 0.037 | 0.952 ± 0.24 | 0.976 ± 0.011 | 0.903 ± 0.017
Nc1ccn([C@@H]2O[C@H](CO)[C@@H](O)[C@@H]2O)c(=O)n1 | 0.178 ± 0.001 | 0.115 ± 0.0035 | 0.91 ± 0.011 | 0.31 ± 0.04 | 0.0325 ± 0.0032 | 0.0276 ± 0.0059
Nc1ccn([C@@H]2O[C@H](CO)[C@@H](O)C2(F)F)c(=O)n1 [Gemcitabine hydrochloride; Gemcitabine HCl] | 0.202 ± 0.0062 | 1.04 ± 0.015 | 0.422 ± 0.044 | 1.03 | 0.0536 ± 0.0027 | 1.013 ± 0.0058
Nc1ncn([C@@H]2O[C@H](CO)[C@@H](O)[C@H]2O)c(=O)n1 [Azacitidine; 5-azacytidine] | 1.04 ± 0.026 | 1.11 ± 0.015 | 1.04 ± 0.01 | 1.1 ± 0.021 | 0.98 ± 0.017 | 0.766 ± 0.025
Nc1ccn([C@@H]2O[C@H](CO)[C@@H](O)[C@@H]2O)c(=O)n1 [Cytosine-1-beta-D-arabinofuranoside hydrochloride] | 0.352 ± 0.026 | 0.163 ± 0.022 | 1.03 ± 0.017 | 0.802 ± 0.22 | 0.0913 ± 0.011 | 0.0638 ± 0.0066
CN1CCN(C2Cc3ccccc3Sc3ccc(Cl)cc32)CC1 (racemic) [(±)-Octoclothepin maleate] | 1.01 ± 0.011 | 0.9477 ± 0.0045 | 1.01 ± 0.015 | 1.05 ± 0.087 | 1 ± 0.0095 | 1 ± 0.011
[N-]=[N+]=Nc1ccc(C(=O)CSC[C@H](NC(=O)CC[C@H](N)C(=O)O)C(=O)NCC(=O)O)cc1 [S-(p-Azidophenacyl)glutathione] | 1.017 ± 0.0058 | 0.814 ± 0.0099 | 0.9947 ± 0.0067 | 1 ± 0.021 | 0.988 ± 0.014 | 0.517 ± 0.38
COCC[n+]1c2c(n(Cc3cnccn3)c1C)C(=O)c1ccccc1C2=O | 0.00685 ± 0.0014 | 0.00188 ± 0.0012 | 0.00552 ± 0.0012 | 0.0024 ± 0.00039 | 0.00736 ± 0.00083 | 0.00199 ± 0.00048
OC[C@H]1O[C@@H](n2cnc3c(Nc4ccccc4)ncnc32)[C@H](O)[C@@H]1O [N6-Phenyladenosine] | 1 ± 0.014 | 1.01 ± 0.011 | 1.02 ± 0.022 | 1.013 ± 0.0058 | 1.01 ± 0.01 | 1.002 ± 0.0076
COc1[nH]c2ccc(F)cc2c1C(=O)OCC1CCN(CCNS(C)(=O)=O)CC1.NS(=O)(=O)O | 1.023 ± 0.0058 | 0.955 ± 0.011 | 1.017 ± 0.0058 | 0.989 ± 0.021 | 0.9993 ± 0.0011 | 1.007 ± 0.0058
O=C(/C=C/c1ccc(CN(CCO)CCc2c[nH]c3ccccc23)cc1)NO [LAQ824 (Dacinostat)] | 0.00706 ± 0.0016 | -0.000483 ± 0.0039 | 0.0151 ± 0.00085 | 0.00158 ± 0.00078 | 0.0063 ± 0.00096 | -0.000399 ± 0.00047
N[C@@H](Cc1c[nH]c2ccccc12)C(=O)O [L-Tryptophan] | 1.01 | 1.027 ± 0.0058 | 1.03 ± 0.032 | 1.033 ± 0.0058 | 0.999 ± 0.001 | 1.003 ± 0.0058
CN(C)Cc1ccc(S(=O)(=O)n2ccc(/C=C/C(=O)NO)c2)cc1 [Resminostat] | 0.941 ± 0.011 | 0.92 ± 0.018 | 0.961 ± 0.011 | 1.023 ± 0.0058 | 1.001 ± 0.0081 | 0.214 ± 0.026
Ic1ccc(N2CCN(Cc3c[nH]c4ncccc34)CC2)cc1 [L-750,667 trihydrochloride] | 0.969 ± 0.003 | 0.883 ± 0.014 | 0.99 ± 0.0044 | 0.999 ± 0.087 | 0.988 ± 0.011 | 0.998 ± 0.019
CC1CCN=C(N)S1 (racemic) [(±)-AMT hydrochloride] | 0.982 ± 0.015 | 0.968 ± 0.015 | 0.9923 ± 0.0067 | 0.975 ± 0.0071 | 0.9907 ± 0.0095 | 0.9677 ± 0.0046
OCc1ccc(-c2ccc(-c3ccc(CO)s3)o2)s1 | 0.979 ± 0.0061 | 0.0751 ± 0.0071 | 1.017 ± 0.0058 | 0.358 ± 0.022 | 0.621 ± 0.045 | 0.0128 ± 0.0026
CCc1ccc(/C=C2/SC(=S)NC2=O)cc1 | 1.01 ± 0.017 | 1.06 ± 0.011 | 1.04 | 1.04 ± 0.021 | 1.007 ± 0.0058 | 1.013 ± 0.0058
COC(=O)C(N)Cc1ccc(Cl)cc1 (racemic) [DL-p-Chlorophenylalanine methyl ester hydrochloride] | 1.02 ± 0.01 | 1.02 ± 0.015 | 1.017 ± 0.0058 | 1.02 ± 0.014 | 1.006 ± 0.0069 | 1.017 ± 0.0058
NC[C@@H]1O[C@H](C23CC4CC(CC(C4)C2)C3)Cc2c1ccc(O)c2O | 1.01 ± 0.012 | 0.0562 ± 0.02 | 1.01 ± 0.011 | 0.996 ± 0.077 | 1.01 ± 0.011 | 0.0119 ± 0.0027

— the supplement of paper PMC8285479
